The record followed here is ChEMBL document CHEMBL2218924, “A broad activity screen in support of a chemogenomic map for kinase signalling research and drug discovery” (Biochem J, 2013).

The target of assay [1] is T1, Serine/threonine-protein kinase BRSK1 (Homo sapiens) (UniProt Q8TDC3).
T1 sequence (whole entry): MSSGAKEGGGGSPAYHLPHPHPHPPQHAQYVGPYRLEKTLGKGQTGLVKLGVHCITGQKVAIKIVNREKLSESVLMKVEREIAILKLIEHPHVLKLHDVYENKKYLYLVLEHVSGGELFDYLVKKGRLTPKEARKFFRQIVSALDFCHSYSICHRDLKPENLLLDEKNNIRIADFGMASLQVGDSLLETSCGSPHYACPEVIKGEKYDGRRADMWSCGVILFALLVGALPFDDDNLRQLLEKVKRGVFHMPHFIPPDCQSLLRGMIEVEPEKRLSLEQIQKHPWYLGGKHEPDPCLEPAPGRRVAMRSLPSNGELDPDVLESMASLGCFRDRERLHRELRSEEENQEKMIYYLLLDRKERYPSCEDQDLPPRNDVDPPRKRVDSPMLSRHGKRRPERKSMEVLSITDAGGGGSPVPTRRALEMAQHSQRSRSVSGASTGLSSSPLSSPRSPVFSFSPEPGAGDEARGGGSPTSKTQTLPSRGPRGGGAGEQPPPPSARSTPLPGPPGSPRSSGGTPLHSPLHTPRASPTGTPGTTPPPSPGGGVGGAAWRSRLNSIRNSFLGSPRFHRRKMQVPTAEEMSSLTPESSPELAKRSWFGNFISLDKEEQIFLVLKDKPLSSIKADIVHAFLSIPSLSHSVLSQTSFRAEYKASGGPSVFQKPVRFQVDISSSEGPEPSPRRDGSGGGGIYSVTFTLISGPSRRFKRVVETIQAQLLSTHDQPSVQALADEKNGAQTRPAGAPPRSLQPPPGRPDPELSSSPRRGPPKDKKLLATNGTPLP
To be noted: at 1 µM.

Assay [2] has as its target T1, Serine/threonine-protein kinase BRSK1 (Homo sapiens). To be noted: at 10 µM.
Assay [3] has as its target T2, Serine/threonine-protein kinase BRSK2 (Homo sapiens) (UniProt Q8IWQ3).
T2 sequence (whole entry): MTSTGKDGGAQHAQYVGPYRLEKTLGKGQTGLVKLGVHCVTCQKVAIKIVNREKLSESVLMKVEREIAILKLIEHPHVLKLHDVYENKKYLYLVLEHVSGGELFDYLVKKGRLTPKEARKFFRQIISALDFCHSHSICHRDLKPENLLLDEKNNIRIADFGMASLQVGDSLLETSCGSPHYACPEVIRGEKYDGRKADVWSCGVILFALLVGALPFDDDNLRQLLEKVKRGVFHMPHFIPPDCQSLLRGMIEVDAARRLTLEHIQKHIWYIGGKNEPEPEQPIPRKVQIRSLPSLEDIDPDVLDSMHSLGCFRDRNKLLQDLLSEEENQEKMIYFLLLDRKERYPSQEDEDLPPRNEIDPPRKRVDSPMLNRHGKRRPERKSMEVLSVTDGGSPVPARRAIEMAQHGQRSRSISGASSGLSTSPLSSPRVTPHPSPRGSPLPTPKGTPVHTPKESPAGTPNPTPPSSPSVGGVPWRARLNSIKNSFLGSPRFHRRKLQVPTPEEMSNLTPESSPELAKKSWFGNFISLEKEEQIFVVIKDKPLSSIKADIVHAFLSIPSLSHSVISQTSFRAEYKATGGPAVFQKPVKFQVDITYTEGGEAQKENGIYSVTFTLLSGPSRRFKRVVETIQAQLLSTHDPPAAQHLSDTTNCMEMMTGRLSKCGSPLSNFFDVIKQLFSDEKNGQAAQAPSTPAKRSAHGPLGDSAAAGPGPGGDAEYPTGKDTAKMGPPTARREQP
Conditions: at 1 µM.

Assay [4] concerns the target T2, Serine/threonine-protein kinase BRSK2 (Homo sapiens). Conditions: at 10 µM.
For assay [5], the target named is T3, Cyclin-dependent kinase 1/cyclin B1 (Homo sapiens) (UniProt P06493+P14635). Conditions: at 1 µM.
T3 sequence (P06493 whole entry, looked up): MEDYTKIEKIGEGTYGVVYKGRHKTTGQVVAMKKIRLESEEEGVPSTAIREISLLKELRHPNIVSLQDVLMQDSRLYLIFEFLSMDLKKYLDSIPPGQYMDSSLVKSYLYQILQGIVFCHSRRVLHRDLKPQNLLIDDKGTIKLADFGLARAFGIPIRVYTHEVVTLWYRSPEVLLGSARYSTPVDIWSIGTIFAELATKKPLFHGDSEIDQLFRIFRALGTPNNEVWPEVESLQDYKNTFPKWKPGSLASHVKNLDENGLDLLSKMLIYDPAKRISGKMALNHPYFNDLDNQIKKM
T3 sequence (P14635 whole entry, looked up): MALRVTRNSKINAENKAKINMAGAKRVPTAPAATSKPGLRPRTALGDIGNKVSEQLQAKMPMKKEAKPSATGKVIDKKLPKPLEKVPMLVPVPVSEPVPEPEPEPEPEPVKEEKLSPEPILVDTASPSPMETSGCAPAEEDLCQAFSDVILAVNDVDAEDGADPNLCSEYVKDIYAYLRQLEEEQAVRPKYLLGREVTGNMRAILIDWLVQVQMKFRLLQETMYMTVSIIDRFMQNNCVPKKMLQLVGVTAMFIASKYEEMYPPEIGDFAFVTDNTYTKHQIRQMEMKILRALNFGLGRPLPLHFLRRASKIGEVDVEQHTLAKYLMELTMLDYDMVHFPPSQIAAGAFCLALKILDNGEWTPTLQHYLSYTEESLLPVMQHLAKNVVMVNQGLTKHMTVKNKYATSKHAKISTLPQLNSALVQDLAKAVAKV
Assay [6] concerns the target T3, Cyclin-dependent kinase 1/cyclin B1 (Homo sapiens). Conditions: at 10 µM.
The target of assay [7] is T4, Cyclin-dependent kinase 2/cyclin A (Homo sapiens) (UniProt P24941+P20248+P78396). Conditions: at 1 µM.
Assay [8] addresses T4, Cyclin-dependent kinase 2/cyclin A (Homo sapiens). To be noted: at 10 µM.
Assay [9] addresses T5, Cyclin-dependent kinase 2/cyclin E (Homo sapiens) (UniProt P24864+P24941+O96020). To be noted: at 1 µM.
Assay [10] deals with T5, Cyclin-dependent kinase 2/cyclin E (Homo sapiens). Conditions: at 10 µM.

Molecules are shown by their SMILES.

As usually defined, the residual activity is the signal under treatment as a percentage of the control signal. Regarding `Oc1ccc(Nc2nc(-c3ccc(Cl)cc3)cs2)cc1`, the residual activity amounted to 81% in assay [1]; 90% in assay [2]; 125% in [3]; 126% in assay [4]; 111% in assay [5]; 84% in [6]. In addition, the residual activity worked out at 101% in [7], 78% in assay [8], 100% in assay [9] and 93% in assay [10].

For `O=C1Nc2cc(Br)ccc2/C1=C1/Nc2ccccc2/C1=N\O`, the residual activity in assay [1] worked out at 33%; in assay [2], 12%; in assay [3], 4%; in assay [4] it was 6%; in [5], 54%; in assay [6], 12%. Also, the residual activity in [7] is 37%; in assay [8] it was 38%; in assay [9], 3%; in assay [10] it was 7%.

As to `CCN(CC)CCCCN1c2ccccc2Oc2ccc(Cl)cc21`, the residual activity is 88% in [1]; 105% in assay [2]; 131% in [3]; 126% in [4]; 119% in assay [5]; 96% in assay [6]. Besides, the residual activity in assay [7] amounted to 132%; in [8], 102%; in assay [9], 116%; in assay [10], 106%.

Consider `O=[N+]([O-])c1ccc(-c2nc(-c3ccc(F)cc3)c(-c3ccncc3)[nH]2)cc1`, for which the residual activity in assay [1] worked out at 97%; in assay [2], 101%; in [3], 118%; in [4] it was 103%; in [5], 102%; in assay [6], 103%. In addition, the residual activity in [7] came out at 90%; in assay [8], 79%; in [9] it was 105%; in assay [10] it was 96%.

As to `COc1ccc(OC)c2c(=S)c3ccccc3[nH]c12`, the residual activity was found to be 78% in assay [1]; 76% in assay [2]; 99% in assay [3]; 89% in [4]; 100% in assay [5]; 94% in [6]. The residual activity in assay [7] was found to be 85%; in assay [8] it was 80%; in [9] it was 85%; in assay [10] it was 74%.

Turning to `CC(C)n1cnc2/c(=N/c3cccc(Cl)c3)nc(NCCO)[nH]c21`, the residual activity in assay [1] came out at 89%; in assay [2], 89%; in [3] it was 118%; in assay [4], 104%; in assay [5], 58%; in [6], 13%. Moreover, the residual activity in assay [7] worked out at 24%; in assay [8] it was 5%; in assay [9] it was 25%; in assay [10] it was 2%.

On to `Cc1ccc(NC2=CC(=O)c3sc(C)nc3C2=O)cc1`, for which the residual activity in assay [1] is 101%; in [2] it was 105%; in [3], 110%; in [4], 97%; in assay [5], 101%; in assay [6], 106%. In addition, the residual activity in [7] came out at 91%; in assay [8], 91%; in assay [9], 97%; in assay [10] it was 91%.

Consider `Cn1cnc2cc3c(Nc4cccc(Br)c4)ncnc3cc21`, for which the residual activity was 58% in assay [1]; 13% in [2]; 91% in assay [3]; 62% in assay [4]; 103% in [5]; 94% in assay [6]. The residual activity in assay [7] amounted to 132%; in assay [8], 87%; in assay [9] it was 110%; in [10], 102%.

For `O=C(Nc1cccc(Nc2nccc(Nc3cccc(C(F)(F)F)c3)n2)c1)C1CC1`, the residual activity was 26% in assay [1]; 27% in assay [2]; 93% in assay [3]; 40% in assay [4]; 96% in assay [5]; 102% in assay [6]. Moreover, the residual activity in assay [7] worked out at 127%; in assay [8], 93%; in [9], 94%; in assay [10], 97%.

Regarding `Cc1nc2cc3nc(-c4cccs4)cnc3cc2n1C`, the residual activity in assay [1] came to 68%; in assay [2], 75%; in assay [3] it was 102%; in assay [4], 105%; in [5], 109%; in assay [6], 79%. The residual activity in assay [7] was found to be 144%; in assay [8] it was 91%; in [9], 115%; in assay [10], 104%.

In the case of `Cc1nc(-c2ccccc2)c(-c2ccncc2)o1`, the residual activity came out at 103% in [1]; 85% in [2]; 120% in [3]; 96% in assay [4]; 104% in [5]; 92% in assay [6]. The residual activity in assay [7] was determined as 97%; in [8], 92%; in assay [9], 104%; in assay [10], 95%.

On to `O=C(O)c1ccc2c3c1cccc3c(=O)n1c3ccccc3nc21`, for which the residual activity in assay [1] came out at 84%; in assay [2], 46%; in [3], 104%; in assay [4], 41%; in [5], 62%; in [6], 15%. For the same molecule, the residual activity was 82% in [7], 41% in assay [8], 99% in [9] and 81% in [10].

For the molecule `O=C1NC(=O)c2cc(Nc3ccc(F)cc3)c(Nc3ccc(F)cc3)cc21`, the residual activity in [1] worked out at 48%; in [2], 56%; in assay [3], 107%; in assay [4] it was 92%; in [5], 111%; in assay [6], 90%. Also, the residual activity in [7] is 129%; in [8] it was 79%; in assay [9], 98%; in [10], 69%.

Turning to `O=C1c2ccccc2-[n+]2ccc3c([nH]c4ccccc43)c21`, the residual activity in assay [1] stood at 75%; in assay [2] it was 74%; in assay [3] it was 112%; in assay [4], 89%; in assay [5], 112%; in assay [6], 107%. Besides, the residual activity in assay [7] is 84%; in assay [8], 77%; in assay [9], 92%; in [10], 97%.

On to `Cn1cc(/C=C2\C(=O)Nc3ccc(S(N)(=O)=O)cc32)c2ccccc21`, for which the residual activity in assay [1] was determined as 23%; in assay [2], 3%; in assay [3], 36%; in assay [4], 19%; in assay [5], 34%; in assay [6], 39%. The residual activity stood at 68% in assay [7], 46% in [8], 67% in [9] and 52% in [10].

For the molecule `Cc1ccc(S(=O)(=O)/C=C/C#N)cc1`, the residual activity was determined as 83% in assay [1]; 99% in assay [2]; 113% in assay [3]; 77% in assay [4]; 106% in assay [5]; 102% in assay [6]. Besides, the residual activity in [7] was 124%; in [8], 91%; in [9], 91%; in assay [10], 105%.
